# PubChem BioAssay (EPA / NIEHS)
# Inconclusive results are not listed. Calls of active or inactive are those of the source. Rule for the calls, unless noted: active = hit-call score of the fitted dose curve at least 0.9, where 1 is the maximum; inconclusive = response in the unintended direction; inactive = score below 0.9.
# Tests used:
# [1] = CCTE_Deisenroth_AIME_384WELL_CTox_Active: Cytotoxicity Assessment (CTOX) in CCTE's 384-well Estrogen Receptor Transactivation Assay with AIME metabolic competence (metabolism positive), Deisenroth Lab (AID 2284037);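 note: chemicals first conditioned 2 h by alginate-bound induced rat liver S9 before cells; activity means signal loss indicating cell death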
# How it was run: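 Chemicals pre-incubated 2 hours with alginate-immobilised phenobarbital/beta-naphthoflavone-induced male Sprague Dawley rat liver S9, then conditioned medium applied 24 hour to VM7Luc4E2 cells. Viability by fluorogenic protease substrate; 10-point series 0.002 - 200 uM.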
# [2] = CCTE_Deisenroth_AIME_384WELL_CTox_Inactive: Cytotoxicity Assessment (CTOX) in CCTE's 384-well Estrogen Receptor Transactivation Assay without AIME metabolic competence (metabolism negative), Deisenroth Lab (AID 2284039);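 note: cell viability via live-cell protease substrate cleaved to fluorescent probe; cells exposed 24 h to medium preincubated 2 h with alginate-water beads without S9; loss of fluorescence signal means loss of viability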
# How it was run: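 VM7Luc4E2 cells, metabolism-negative arm: test chemicals (0.002–200 uM, 10 points) pre-incubated 2 h with alginate-water microspheres, then medium transferred to cells for 24 h. Viability read as protease-substrate cleavage to fluorescent probe; loss-of-signal, bidirectional fitting.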
# [3] = biological target: Estrogen receptor (Homo sapiens) (UniProt P03372); assay: CCTE_Deisenroth_AIME_384WELL_LUC_Inactive: CCTE's 384-well Estrogen Receptor Transactivation Assay without AIME metabolic competence (ERTA luciferase; metabolism negative), Deisenroth Lab (AID 2284038);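 note: VM7Luc4E2 breast cells given medium preincubated 2 h with S9-free microspheres; hits raise estrogen receptor luciferase signal so potencies reflect agonists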
# Chain of Estrogen receptor (Homo sapiens) (P03372 whole entry, looked up): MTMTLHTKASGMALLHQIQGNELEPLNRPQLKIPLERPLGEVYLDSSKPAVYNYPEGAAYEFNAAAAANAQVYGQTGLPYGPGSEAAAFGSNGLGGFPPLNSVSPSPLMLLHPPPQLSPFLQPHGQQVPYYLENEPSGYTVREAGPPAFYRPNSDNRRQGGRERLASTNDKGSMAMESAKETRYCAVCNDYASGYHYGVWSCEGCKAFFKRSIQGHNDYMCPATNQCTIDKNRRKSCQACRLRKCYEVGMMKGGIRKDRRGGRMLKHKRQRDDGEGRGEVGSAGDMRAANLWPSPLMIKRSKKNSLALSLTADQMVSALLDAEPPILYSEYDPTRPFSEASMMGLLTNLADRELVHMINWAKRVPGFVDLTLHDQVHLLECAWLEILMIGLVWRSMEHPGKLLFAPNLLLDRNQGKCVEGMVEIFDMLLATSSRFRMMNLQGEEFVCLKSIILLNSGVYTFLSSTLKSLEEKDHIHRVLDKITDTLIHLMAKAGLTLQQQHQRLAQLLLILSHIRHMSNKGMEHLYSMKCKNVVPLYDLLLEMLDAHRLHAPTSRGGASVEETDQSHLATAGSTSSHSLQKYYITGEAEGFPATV
# How it was run: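 Metabolism-negative mode: chemicals (10-point, 0.002–200 uM) held 2 h with alginate-water microspheres, then conditioned medium applied to VM7Luc4E2 cells for 24 h. Luciferase induction referenced to 17beta-estradiol.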
# [4] = biological target: Estrogen receptor (Homo sapiens) (UniProt P03372); assay: CCTE_Deisenroth_AIME_384WELL_LUC_Shift: CCTE's 384-well Estrogen Receptor Transactivation Assay with AIME metabolic competence data shift (ERTA luciferase; difference in metabolism positive and negative), Deisenroth Lab (AID 2284041; active = hit-call score of the fitted dose curve at least 0.9, where 1 is the maximum; inactive = score below 0.9;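 note: shift is response with S9 minus without S9 so positive means metabolism raised ER signal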)
# How it was run: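 Chemicals (0.002–200 uM, 10 points) pre-incubated 2 h with alginate-encapsulated induced male Sprague Dawley rat liver S9 or S9-free, then medium applied 24 h to VM7Luc4E2 cells; luciferase. Endpoint is per-concentration difference, S9-positive minus negative.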
# DIO2 (gene 1734) = assay: CCTE_GLTED_hDIO2: CCTE's human Deiodinase 2 (DIO2) Inhibition Assay, Great Lakes Toxicology and Ecology Division (GLTED) Lab (AID 2284050)
# How it was run: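 hDIO2 enzyme + test chem, 3 h → free iodide from substrate; step 2: Sandell-Kolthoff (Ce IV reduction by As, iodide-catalysed), spectrophotometric read. Triplicate plates; DMSO = baseline.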
# DIO3 (gene 1735) = assay: CCTE_GLTED_hDIO3: CCTE's human Deiodinase 3 (DIO3) Inhibition Assay, Great Lakes Toxicology and Ecology Division (GLTED) Lab (AID 2284055);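 note: potency is for inhibition seen as loss of released iodide signal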
# How it was run: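 Absorbance from the Sandell-Kolthoff reaction reports iodide released by human DIO3 during a 3-hour incubation with chemical. Inhibition scored as signal loss against DMSO controls.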
smiles,measurement,setting,value
Oc1ccc2c(c1)-c1ccccc1C2,outcome,[1],inactive
same,AC50,[2],156 µM (active)
O=C(O)c1cccc(Oc2ccccc2)c1,outcome,[1],inactive
same,outcome,[3],inactive
same,AC50,[2],0.000708 µM (active)
same,outcome,[4],inactive
O=c1n(CC2CO2)c(=O)n(CC2CO2)c(=O)n1CC1CO1 (stereo not drawn),AC50,[1],136 µM (active)
same,outcome,[3],inactive
same,AC50,[2],100 µM (active)
CC(C)CCCCCCCOC(=O)CCCCC(=O)OCCCCCCCC(C)C,outcome,[1],inactive
COCCOCCOCCOC,outcome,[1],inactive
same,outcome,[2],inactive
CCCCCCc1ccc(O)cc1O,AC50,[1],104 µM (active)
same,AC50,[2],162 µM (active)
COc1cccc(-c2ccc(/C=C\CN3CCCCCC3)cc2Cl)c1,outcome,[1],inactive
same,outcome,[3],inactive
same,outcome,[2],inactive
same,outcome,[4],inactive
same,AC50,DIO2 (gene 1734),77.7 µM (active)
same,AC50,DIO3 (gene 1735),32.8 µM (active)
O=C(O)c1cc(N=Nc2ccc(S(=O)(=O)Nc3ccccn3)cc2)ccc1O,AC50,[1],100 µM (active)
same,AC50,[2],49.7 µM (active)
Cn1c(=O)cc(Oc2ccc(F)cc2F)c2cnc(NCC(C)(C)O)nc21,outcome,[1],inactive
same,outcome,[3],inactive
same,outcome,[2],inactive
same,AC50,[4],79.3 µM (active)
CCCN(C1CCN(C(=O)C2CCNCC2)CC1)[C@@H]1CCc2ccc(OC)cc2C1,outcome,[1],inactive
Cc1ccc(O)cc1,outcome,[1],inactive
Cc1c(-c2cccnc2)c2ccccc2n1CCCCC(=O)O,outcome,[1],inactive
Nc1ccc(Nc2ccccc2)cc1,outcome,[1],inactive
same,outcome,[3],inactive
same,AC50,[2],74.6 µM (active)
same,outcome,[4],inactive
CCCCCCCCO,outcome,[1],inactive
same,outcome,[3],inactive
same,outcome,[2],inactive
same,outcome,[4],inactive
CC(C)=CCC/C(C)=C\CO,outcome,[1],inactive
same,outcome,[2],inactive
COCCOc1cc2cc(C(=O)NC3CCN(C(C)C)CC3)n(CC(=O)Nc3ccc(Cl)cn3)c2cn1,outcome,[1],inactive
same,outcome,[2],inactive
CCOCCOCCOCCO,outcome,[1],inactive
same,outcome,[2],inactive
CC(C)c1cccc(C(C)C)c1N1C(=O)c2ccc(O)cc2C1=O,outcome,[1],inactive
same,outcome,[2],inactive
CC1=CC(=O)CC(C)(C)C1,outcome,[1],inactive
same,outcome,[2],inactive
On1ccccc1=S,outcome,[1],inactive
same,outcome,[2],inactive
CCN(C(=O)c1cc(C)cc(OC[C@H](C)Nc2ccncc2)c1)C(C)C,outcome,[1],inactive
same,outcome,[2],inactive
CC(=O)OCCC(C)C,outcome,[1],inactive
same,outcome,[2],inactive
